Compounds with a hit are over-represented: about 32% of the library has one in this group of screens.
CYP2C9 inhib: human CYP2C9 inhibition. AID 777. inhibition, % at 5 µM. CYP2C9 Supersomes, luciferin-H conversion, luminescence. 20% of 96,000 active;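 active = blocking of liver enzyme CYP2C9 beyond about 50% at 5 µM, limit read from the data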
CYP2C9 activ: CYP2C9 (human) activation; 1.4% of 96,000 active; P11712; activation factor at 5 µM; AID 1024; recombinant CYP2C9, luciferin-H conversion, luminescence; hits give high values; factor 1 = untreated enzyme, 0 = blocked;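 active = activation factor of 2 or more for CYP2C9 at a 5 µM dose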;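 note: 0 = sulfaphenazole-blocked wells and 1 = vehicle-only wells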
CYP2C19 activ: increases human CYP2C19 enzyme activity; 96,000 tested, under 10 active; activation factor at 5 µM; P33261; recombinant CYP2C19, luciferin-H EGE luminescence; hits give high values; 0 = fully inhibited enzyme, 1 = untreated enzyme;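 active = activation factor of at least 2 at 5 µM in the primary screen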;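 note: 0 = wells with 2.5 mM tranylcypromine and 1 = vehicle-only wells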
Target sequence (P33261 whole entry, looked up): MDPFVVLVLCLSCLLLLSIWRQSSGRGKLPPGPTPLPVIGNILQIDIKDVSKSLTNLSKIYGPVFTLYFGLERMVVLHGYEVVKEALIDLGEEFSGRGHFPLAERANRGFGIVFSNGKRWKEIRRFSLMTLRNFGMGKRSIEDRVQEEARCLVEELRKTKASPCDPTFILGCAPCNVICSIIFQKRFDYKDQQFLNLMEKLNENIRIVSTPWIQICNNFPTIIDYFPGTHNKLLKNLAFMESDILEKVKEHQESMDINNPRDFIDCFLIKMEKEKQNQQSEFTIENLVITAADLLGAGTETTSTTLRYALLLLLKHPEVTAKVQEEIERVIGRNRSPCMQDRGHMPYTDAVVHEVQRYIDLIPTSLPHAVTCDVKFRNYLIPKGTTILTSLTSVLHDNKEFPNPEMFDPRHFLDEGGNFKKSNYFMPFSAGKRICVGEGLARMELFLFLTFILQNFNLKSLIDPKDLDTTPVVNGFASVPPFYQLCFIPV
PostGolgi yeast: growth inhibition of a yeast mutant, post-Golgi transport screen; post-Golgi transport phenotypic cell assay; inhibition, % at 10 µM; 0.9% of 98,000 active;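 note: yeast cells grown in 1536-well plates; yeast grown about 18 h at 30C before absorbance read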
PostGolgi ctrl: yeast control strain growth, post-Golgi counter-screen; efflux-deficient yeast background strain, growth absorbance A615, 16 h; inhibition, % at 10 µM; 5% of 98,000 active; AID 738
CYP2C19 inh: human CYP2C19 inhibition. 21% of 96,000 active. inhibition, % at 5 µM. CYP2C19 Supersomes, luciferin-H EGE luminescence, 30 min. AID 778;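 active = CYP2C19 inhibition above a set limit at 5 µM in the primary screen, cut at about 50% in these data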;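 note: plate controls were negative control wells for no effect and 2.5 mM tranylcypromine positive control for full effect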
* hit, by the source's call; . = no result given. Cut-off read from the data, not from the text of the source, unless noted: active = inhibition above about 30%; inactive = the rest.

SMILES | CYP2C9 inhib | CYP2C9 activ | CYP2C19 activ | PostGolgi yeast | PostGolgi ctrl | CYP2C19 inh
COc1ccc(-n2nc(C(=O)O)c3ccccc3c2=O)cc1 | -23 | 1.2 | 1.1 | 2 | -1 | -10
CCn1c(N)c(C(=O)NCCCOC)sc1=S | 16 | 0.8 | 0.8 | 2 | 0 | 20
COCCCNC(=O)CCCn1c(=O)c2ccccc2n(CC(=O)Nc2c(C)cccc2C)c1=O | 42 | 0.6 | 1 | -5 | 0 | -1
CC(C)(C)C(=O)c1cn(CC(=O)NCc2ccc3c(c2)OCO3)c2ccccc12 | 50* | 0.5 | 0.5 | 7 | 11 | 53*
Cc1ccccc1-n1c(SCC(=O)N2CCCC2)nnc1-c1ccccn1 | 18 | 0.8 | 0.8 | 21 | 2 | 21
O=C(O)CCSc1nnc(-c2ccncc2)n1-c1ccccc1 | . | . | . | 2 | -1 | .
CN(C(=O)c1cccc(C#N)c1)c1nnc(-c2ccccn2)s1 | 13 | 0.9 | 0.9 | 13 | 9 | 14
Cc1ccc(NC(=O)c2oc3c(c2C)C(=O)CC(C)(C)C3)cc1 | 11 | 0.9 | 0.2 | -10 | 6 | 77*
O=C(CN1CCOCC1)OCCCc1ccccc1 | -14 | 1.1 | 0.3 | -4 | 12 | 66*
Fc1ccccc1CNc1cc(Cl)cc(Cl)c1 | . | . | . | 4 | 6 | .
O=C(Nc1ccc2c(c1)ncn2C1CCCCC1)c1ccco1 | 18 | 0.8 | 0.9 | -3 | -2 | 8
CCCc1cc(=O)[nH]c(SCC(=O)NC(=O)c2ccccc2)n1 | 22 | 0.8 | 1 | 10 | 32* | 1
O=C(Cc1ccc(Br)cc1)NC1CCCCC1 | -4 | 1 | 0.8 | 7 | 6 | 23
N#Cc1c(-n2ccnc2)cccc1-n1ccnc1 | 94* | 0.1 | 0.2 | -2 | 4 | 81*
COc1ccc(OC)c(C2CC(=O)N3CN(c4ccccc4F)CSC3=C2C#N)c1 (centres undefined) | 89* | 0.1 | 0.5 | -2 | 8 | 47
CCOc1ccc(N2C(=O)C(Cl)=C(Nc3ccccc3O)C2=O)cc1 | -4 | 1 | 0.9 | -15 | 11 | 14
COc1cc(CNC2CCCCCC2)cc(OC)c1O | -4 | 1 | 1 | 13 | 6 | -3
COC(=O)c1ccccc1NC(=O)CSc1nnc(C(C)NC(=O)c2ccc(Cl)cc2Cl)n1C (centres undefined) | 17 | 0.8 | 1 | 2 | -14 | -3
CCC(C(=O)NC1CCCC1)N(C(=O)Cn1nnc(-c2cccs2)n1)c1cnc2ccccc2c1 (centres undefined) | -3 | 1 | 1 | -9 | -3 | 0
Cc1cccc(-c2noc(CN(C(=O)C(c3ccccc3)c3ccccc3)C(C)C)n2)c1 | 51* | 0.5 | 0.9 | 7 | 23 | 11
Cc1ccc(S(=O)(=O)NC(=O)Nc2nnc(C)s2)cc1 | 3 | 1 | 0.9 | -5 | 4 | 6
Cc1nnc(NC(=O)C(C)Oc2ccc3c(C)cc(=O)oc3c2)s1 (centres undefined) | 94* | 0.1 | 0.9 | -2 | 1 | 12
CCOC(=O)c1cccc(S(=O)(=O)N(CCO)Cc2cc3cc(OC)ccc3[nH]c2=O)c1 | 12 | 0.9 | 0.4 | -3 | 1 | 56*
COC(=O)CSc1nc(-c2ccccc2)cc(-c2ccco2)c1C#N | 89* | 0.1 | 0.5 | 5 | 10 | 49
O=C(c1cn(-c2ccccc2)nc1-c1cccs1)N(CCO)Cc1ccccc1 | 69* | 0.3 | 0.2 | -1 | 25 | 75*
SMILES | CYP2C9 inhib | CYP2C9 activ | CYP2C19 activ | PostGolgi yeast | PostGolgi ctrl | CYP2C19 inh
Cc1cc(=O)oc2cc(OCC(=O)NCc3cccnc3)ccc12 | 2 | 1 | 0.9 | -9 | 2 | 6
Cn1c(N2CCN(c3ccccn3)CC2)nc2c1c(=O)n(Cc1ccc(Cl)cc1)c(=O)n2C | 86* | 0.1 | 0.1 | -6 | 15 | 92*
O=C(Nc1cnn(Cc2ccc(Cl)cc2)c1)c1ccc([N+](=O)[O-])cc1 | -3 | 1 | 1 | -5 | 14 | 0
CCc1nnc(NC2=NCCC2)s1 | -15 | 1.1 | 1 | 7 | 33* | 2
COCc1cc(C)n(CC(=O)Nc2ccccc2OC)c(=O)c1C#N | 8 | 0.9 | 0.9 | -7 | -7 | 12
CCn1c(CSc2nc3ccccc3n2C)nc2ccccc21 | 38 | 0.6 | 0.1 | 2 | 5 | 86*
COc1ccc(Cl)cc1NC(=O)CN(C)C1CCCCC1 | -129 | 2.3* | 0.1 | 20 | 12 | 86*
CCN(CC)C(c1ccc(C)cc1)c1nnnn1C1CCCCC1 (centres undefined) | 78* | 0.2 | 0.1 | -9 | 16 | 95*
COc1cccc(C2C3=C(CC(C)(C)CC3=O)Nc3cc4c(cc32)OCO4)c1 (centres undefined) | 93* | 0.1 | 0.3 | -2 | 19 | 72*
O=C(CCNc1cccc(C(F)(F)F)c1)c1ccco1 | -67 | 1.7 | 0.7 | 1 | 4 | 32
CCCC1C(C#N)=C(N)Oc2n[nH]c(C(C)(C)C)c21 (centres undefined) | 70* | 0.3 | 0.1 | -1 | 26 | 93*
COc1ccc(N2CCCn3c2nc2c3c(=O)n(Cc3ccccc3F)c(=O)n2C)cc1 | 8 | 0.9 | 1 | . | . | 4
O=S(=O)(c1ccc(Br)cc1)N1CCCC1c1nc2ccccc2s1 (centres undefined) | . | . | . | -7 | 40* | .
CC(C)(c1ccccc1)c1ccc(OCCCNCCO)cc1 | -14 | 1.1 | 0.8 | 17 | 14 | 20
CCOC(=O)c1c(NC(=O)C(F)(OC)C(F)(F)F)sc(C(=O)N2CCCCC2)c1C (centres undefined) | 76* | 0.2 | 0.8 | -14 | 12 | 24
Cc1cc(C2C(C#N)=C(N)Oc3n[nH]c(C)c32)c(C)s1 (centres undefined) | 3 | 1 | 0.9 | 1 | 1 | 10
CCOC(=O)C1=C(C)NC(=S)NC1c1ccc(-c2cccc(Cl)c2C)o1 (centres undefined) | 50* | 0.5 | 0.8 | -4 | -3 | 22
CNc1nc(-c2ccc(Cl)cc2)cs1 | 25 | 0.8 | 0.4 | -8 | 16 | 60*
CCOC(=O)/C(C#N)=C1/C=CNC(=O)N1 | 8 | 0.9 | 1.1 | -1 | 8 | -13
[O-][n+]1onc2c3ccnnc3ccc21 | -5 | 1 | 1.1 | 1 | 10 | -9
Cc1ccc(S(=O)(=O)N2CCN(C(=O)c3ccccc3)CC2)cc1 | 12 | 0.9 | 0.7 | -3 | 4 | 34
O=C(NCc1ccco1)c1cccc(Nc2nc3ccc(Br)cc3[nH]2)c1 | 91* | 0.1 | 0.7 | 3 | -4 | 34
Cc1cc(C)cc(NC(=O)CN2CCCN(S(=O)(=O)c3ccc(Br)s3)CC2)c1 | -68 | 1.7 | 0.7 | 1 | 42* | 31
Cc1cc(OCC(=O)N2CCOCC2)c(C(C)C)cc1Cl | 14 | 0.9 | 0.2 | -7 | -2 | 80*
COCC(=O)N(Cc1cc2ccc(C)cc2[nH]c1=O)c1ccc(OC)cc1 | 1 | 1 | 1 | -1 | 3 | 2
